Source: PubChem BioAssay AID1159580 (chemical genetic matrix, 2015)
Screen size: about 5,500 compounds; about 2,000 (36%) were called active. Roughly 18% stayed inconclusive and do not appear here. Rule as the data show it: active = normalized growth mostly below about 0.91 (no sharp cut-off); inconclusive = no clear call, values can overlap the other calls; inactive = mostly above about 0.92. This is one part of the list.

Test: chemical genetic growth profiling, strain panel (AID 1159580);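 also: tested at 20 µM; growth read once vehicle control cultures reached saturation at 30 °C; 1 = growth at the plate median or of vehicle wells; lower values mean less growth of the strain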
Details: growth OD

Measured: normalized growth

C1CCC(C(CC2CCCCN2)C2CCCCC2)CC1 (centres undefined)
active: S. cerevisiae deletion strains, locus YJR075W, strain HOC1, active compounds read low 0.606 | S. cerevisiae deletion strains, locus YKL190W, strain CNB1, active compounds read low 0.143 | S. cerevisiae deletion strains, locus YKR001C, strain vps1, active compounds read low 0.0792 | S. cerevisiae deletion strains, locus YLR039C, strain RIC1, active compounds read low 0.247 | S. cerevisiae deletion strains, locus YLR058C, strain SHM2, active compounds read low 0.703 | S. cerevisiae deletion strains, locus YLR262C, strain YPT6, active compounds read low 0.151 | S. cerevisiae deletion strains, locus YLR268W, strain sec22, active compounds read low 0.605 | S. cerevisiae deletion strains, locus YLR320W, strain mms22, active compounds read low 0.862 | S. cerevisiae deletion strains, locus YLR330W, strain CHS5, active compounds read low 0.381 | S. cerevisiae deletion strains, locus YLR342W, strain FKS1 (second series), active compounds read low 0.167 | S. cerevisiae deletion strains, locus YLR371W, strain rom2, active compounds read low 0.266 | S. cerevisiae deletion strains, locus YLR418C, strain cdc73, active compounds read low 0.423 | S. cerevisiae deletion strains, locus YML016C, strain PPZ1, active compounds read low 0.363 | S. cerevisiae deletion strains, locus YML032C, strain rad52, active compounds read low 0.877 | S. cerevisiae deletion strains, locus YMR058W, strain fet3, active compounds read low 0.853 | S. cerevisiae deletion strains, locus YMR223W, strain ubp8, active compounds read low 0.454 | S. cerevisiae deletion strains, locus YMR231W, strain pep5, active compounds read low 0.0752 | S. cerevisiae deletion strains, locus YMR263W, strain SAP30, active compounds read low 0.843 | S. cerevisiae deletion strains, locus YMR307W, strain GAS1, active compounds read low 0.174 | S. cerevisiae deletion strains, locus YNL067W, strain RPL9B, active compounds read low 0.793 | S. cerevisiae deletion strains, locus YNL233W, strain BNI4, active compounds read low 0.245 | S. cerevisiae deletion strains, locus YNL307C, strain MCK1, active compounds read low 0.267 | S. cerevisiae deletion strains, locus YNR052C, strain pop2, active compounds read low 0.14 | S. cerevisiae deletion strains, locus YOL006C, strain TOP1, active compounds read low 0.115 | S. cerevisiae deletion strains, locus YOR061W, strain CKA2, active compounds read low 0.114 | S. cerevisiae deletion strains, locus YOR069W, strain VPS5, active compounds read low 0.906 | S. cerevisiae deletion strains, locus YOR106W, strain vam3, active compounds read low 0.458 | S. cerevisiae deletion strains, locus YOR136W, strain idh2, active compounds read low 0.77 | S. cerevisiae deletion strains, locus YOR184W, strain ser1, active compounds read low 0.608 | S. cerevisiae deletion strains, locus YOR270C, strain vph1, active compounds read low 0.452 | S. cerevisiae deletion strains, locus YPL051W, strain arl3, active compounds read low 0.886 | S. cerevisiae deletion strains, locus YPL055C, strain LGE1, active compounds read low 0.4 | S. cerevisiae deletion strains, locus YPR163C, strain tif3, active compounds read low 0.0807 | S. cerevisiae deletion strains, locus YPR167C, strain met16, active compounds read low 0.844 | S. cerevisiae deletion strains, strain wtn01, active compounds read low 0.317 | S. cerevisiae strains, strain wild type, active compounds read low 0.314
inactive: S. cerevisiae deletion strains, locus YJR066W, strain TOR1, active compounds read low 0.973 | S. cerevisiae deletion strains, locus YKL009W, strain mrt4, active compounds read low 1 | S. cerevisiae deletion strains, locus YKL068W, active compounds read low 1.01 | S. cerevisiae deletion strains, locus YKL085W, strain MDH1 (second series), active compounds read low 0.996 | S. cerevisiae deletion strains, locus YKL085W, strain MDH1, active compounds read low 0.996 | S. cerevisiae deletion strains, locus YKL160W, strain elf1, active compounds read low 0.952 | S. cerevisiae deletion strains, locus YKR026C, strain gcn3, active compounds read low 0.988 | S. cerevisiae deletion strains, locus YKR091W, strain srl3, active compounds read low 0.989 | S. cerevisiae deletion strains, locus YLL001W, strain dnm1, active compounds read low 0.992 | S. cerevisiae deletion strains, locus YLL026W, active compounds read low 0.985 | S. cerevisiae deletion strains, locus YLL041C, strain sdh2, active compounds read low 0.967 | S. cerevisiae deletion strains, locus YLR027C, strain aat2, active compounds read low 0.977 | S. cerevisiae deletion strains, locus YLR102C, strain apc9, active compounds read low 1.01 | S. cerevisiae deletion strains, locus YLR113W, strain HOG1, active compounds read low 1.02 | S. cerevisiae deletion strains, locus YLR221C, strain rsa3, active compounds read low 0.98 | S. cerevisiae deletion strains, locus YLR258W, strain gsy2, active compounds read low 0.99 | S. cerevisiae deletion strains, locus YLR262C, strain YPT6 (second series), active compounds read low 1.08 | S. cerevisiae deletion strains, locus YLR342W, strain FKS1, active compounds read low 0.981 | S. cerevisiae deletion strains, locus YLR357W, strain rsc2, active compounds read low 0.963 | S. cerevisiae deletion strains, locus YLR370C, strain arc18, active compounds read low 0.981 | S. cerevisiae deletion strains, locus YLR384C, strain iki3, active compounds read low 0.972 | S. cerevisiae deletion strains, locus YML120C, strain ndi1, active compounds read low 0.973 | S. cerevisiae deletion strains, locus YML124C, strain tub3, active compounds read low 0.954 | S. cerevisiae deletion strains, locus YMR078C, strain ctf18, active compounds read low 1.02 | S. cerevisiae deletion strains, locus YMR125W, strain sto1, active compounds read low 0.897 | S. cerevisiae deletion strains, locus YMR129W, active compounds read low 0.972 | S. cerevisiae deletion strains, locus YMR205C, strain PFK2, active compounds read low 0.93 | S. cerevisiae deletion strains, locus YNL071W, strain lat1, active compounds read low 0.975 | S. cerevisiae deletion strains, locus YNL183C, strain NPR1, active compounds read low 0.976 | S. cerevisiae deletion strains, locus YNL209W, strain ssb2, active compounds read low 0.974 | S. cerevisiae deletion strains, locus YNL248C, strain rpa49, active compounds read low 0.926 | S. cerevisiae deletion strains, locus YNL250W, strain rad50, active compounds read low 1.01 | S. cerevisiae deletion strains, locus YNL271C, strain bni1, active compounds read low 1.01 | S. cerevisiae deletion strains, locus YNL298W, strain CLA4, active compounds read low 1.01 | S. cerevisiae deletion strains, locus YNL322C, strain KRE1 (second series), active compounds read low 0.975 | S. cerevisiae deletion strains, locus YNR049C, strain mso1, active compounds read low 0.99 | S. cerevisiae deletion strains, locus YOL147C, strain pex11, active compounds read low 0.941 | S. cerevisiae deletion strains, locus YOR001W, strain rrp6, active compounds read low 0.893 | S. cerevisiae deletion strains, locus YOR070C, strain gyp1, active compounds read low 0.979 | S. cerevisiae deletion strains, locus YOR080W, strain dia2, active compounds read low 0.988 | S. cerevisiae deletion strains, locus YOR083W, strain WHI5, active compounds read low 0.94 | S. cerevisiae deletion strains, locus YOR144C, strain elg1, active compounds read low 1.02 | S. cerevisiae deletion strains, locus YOR231W, strain MKK1, active compounds read low 1.02 | S. cerevisiae deletion strains, locus YOR265W, strain rbl2, active compounds read low 0.979 | S. cerevisiae deletion strains, locus YOR290C, strain snf2, active compounds read low 0.869 | S. cerevisiae deletion strains, locus YOR316C, strain cot1, active compounds read low 0.97 | S. cerevisiae deletion strains, locus YPL078C, strain atp4, active compounds read low 0.973 | S. cerevisiae deletion strains, locus YPL106C, strain sse1, active compounds read low 0.984 | S. cerevisiae deletion strains, locus YPL240C, strain hsp82, active compounds read low 0.98 | S. cerevisiae deletion strains, locus YPL241C, strain CIN2, active compounds read low 0.93 | S. cerevisiae deletion strains, locus YPL256C, strain CLN2, active compounds read low 1.02 | S. cerevisiae deletion strains, locus YPR119W, strain clb2, active compounds read low 0.935 | S. cerevisiae deletion strains, locus YPR141C, strain kar3, active compounds read low 1.03
